Measurements as given in PubChem BioAssay (Tox21).
Records with an inconclusive call do not appear. Calls of active or inactive are those of the source. Unless noted, the call rests on the fitted dose curve.

What was measured:
[1] = qHTS assay to identify small molecule antagonists of the vitamin D receptor (VDR) signaling pathway - cell viability counter screen (AID 743225; active means well fitted curve in the direction sought with a large enough effect in the repeat runs; an effect the other way counts as inactive or inconclusive; further: on the % scale 0 is the no-effect control and ±100 the full control effect; nearly all actives have a fitted effect of over 50% in size)
How it was run: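 Same-well multiplex: following 16 h treatment of HEK 293T cells carrying a UAS-driven beta-lactamase reporter with compound and agonist (3 nM final), and a 2 h FRET substrate step, CellTiter-Glo was added and luminescence read after 30 min.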

[2] = qHTS assay to identify small molecule agonists of the NFkB signaling pathway - cell viability counter screen (AID 1159515); further: series mostly up to about 61 µM; on the % scale 0 is the no-effect control and ±100 the full control effect; nearly all actives have a fitted effect of over 55% in size
How it was run: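 Using the same wells as the NFkB reporter read, ME-180 NFkB-bla cells given compounds for 5 hr were assessed for viability via CellTiter-Glo, with luminescence taken after a 30 min room-temperature incubation.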

[3] = qHTS assay to identify small molecule agonists of the endoplasmic reticulum stress response signaling pathway - cell viability counter screen (AID 1159517);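 further: HeLa cells carrying an ER stress response element beta-lactamase reporter; series mostly up to about 61 µM; on the % scale 0 is the no-effect control and ±100 the full control effect; nearly all actives have a fitted effect of over 50% in size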
How it was run: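 Cells, HeLa ESRE-bla; density, 1,500/well; dosing, 5 hr at 37 C, 5% CO2; readout, CellTiter-Glo luminescence after 30 min RT.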

[4] = qHTS assay to identify small molecule antagonists of the retinoid-related orphan receptor gamma (ROR-gamma) signaling pathway - cell viability counter screen (AID 1159520; active means well fitted curve in the direction sought with a large enough effect in the repeat runs; an effect the other way counts as inactive or inconclusive; further: on the % scale 0 is the no-effect control and ±100 the full control effect; nearly all actives have a fitted effect of over 50% in size)
How it was run: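 Cytotoxicity was read from cellular ATP (CellTiter-Glo luminescence) after 16 hr at 37 C with 1 uM doxycycline induction. The inducer was added 2 hr after compound transfer to Tet-on ROR gamma CHO cells.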

[5] = molecular target: Nuclear receptor ROR-gamma (Homo sapiens) (UniProt P51449); assay: qHTS assay to identify small molecule antagonists of the retinoid-related orphan receptor gamma (ROR-gamma) signaling pathway (AID 1159521; active means well fitted curve in the direction sought with a large enough effect in the repeat runs; an effect the other way counts as inactive or inconclusive;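 further: CHO cells with doxycycline inducible ROR-gamma driving an RORE luciferase reporter; top concentration of the series differs between compounds; on the % scale 0 is the no-effect control and ±100 the full control effect; nearly all actives have a fitted effect of over 50% in size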)
How it was run: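 Inducible-expression reporter assay: doxycycline (1 uM final) switched on RORγ in CHO cells bearing a ROR response element-luciferase construct, with test compounds present from 2 h beforehand. Decreased luminescence after 16 h defined antagonist activity.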

[6] = qHTS assay to identify small molecule agonists of the AP-1 signaling pathway - cell viability counter screen (AID 1159525); further: nearly all actives have a fitted effect of over 55% in size
How it was run: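 Luminescent ATP readout (Cell Titer Glo, 30 min RT), normalised to DMSO and tetra n-octyl ammonium bromide controls. Cells were ME-180 AP-1-bla in 0.5% dialyzed FBS Opti-MEM, with a 5 h, 37 °C compound exposure.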

[7] = qHTS assay to identify small molecule agonists of the AP-1 signaling pathway (AID 1159526); further: on the % scale 0 is the no-effect control and ±100 the full control effect
[8] = molecular target: Retinoic acid receptor RXR-alpha (Homo sapiens) (UniProt P19793); assay: qHTS assay to identify small molecule agonists of the RXR signaling pathway (AID 1159527); further: on the % scale 0 is the no-effect control and ±100 the full control effect; nearly all actives have a fitted effect of over 35% in size
How it was run: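 Compounds in DMSO were added to RXR-alpha-UAS-bla HEK 293T cells kept in 2% charcoal-stripped serum, and incubated 16 hr at 37 C with 5% CO2. Reporter signal came from a 2 hr B/G FRET substrate step.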

[9] = qHTS assay to identify small molecule agonists of the RXR signaling pathway - cell viability counter screen (AID 1159529; active means well fitted curve in the direction sought with a large enough effect in the repeat runs; an effect the other way counts as inactive or inconclusive)
How it was run: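 Counter screen: CellTiter-Glo luminescence. Cells: RXR-alpha-UAS-bla HEK 293T. Medium: 2% charcoal-stripped FBS. Treatment: 16 h, 37 C. Reagent incubation: 30 min, RT.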

Chain of Retinoic acid receptor RXR-alpha (Homo sapiens) (P19793 whole entry, looked up): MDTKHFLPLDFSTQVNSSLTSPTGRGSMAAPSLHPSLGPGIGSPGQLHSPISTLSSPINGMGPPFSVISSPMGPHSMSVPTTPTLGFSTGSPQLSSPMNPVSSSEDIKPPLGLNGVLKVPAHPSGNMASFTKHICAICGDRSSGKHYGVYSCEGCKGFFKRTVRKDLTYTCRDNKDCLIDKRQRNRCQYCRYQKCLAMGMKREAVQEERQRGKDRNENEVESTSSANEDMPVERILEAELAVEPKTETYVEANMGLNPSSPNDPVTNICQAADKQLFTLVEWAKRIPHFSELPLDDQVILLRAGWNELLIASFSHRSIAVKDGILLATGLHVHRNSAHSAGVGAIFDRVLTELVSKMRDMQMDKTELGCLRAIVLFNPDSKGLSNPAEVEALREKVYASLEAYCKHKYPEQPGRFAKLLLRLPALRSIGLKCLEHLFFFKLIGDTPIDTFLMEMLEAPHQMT

CNC(=O)c1c(I)c(NC(C)=O)c(I)c(C(=O)O)c1I
inactive: outcome [1] | outcome [2] | outcome [3] | outcome [4] | outcome [5] | outcome [6] | Potency [7] | Potency [8] | Potency [9]

CCO[Si](CC(C)C)(OCC)OCC
inactive: outcome [2] | outcome [3] | outcome [4] | outcome [5] | outcome [6] | Potency [7] | Potency [9]

O=S(=O)(O)c1cc(I)c(O)c2ncccc12
inactive: outcome [1] | outcome [2] | outcome [3] | outcome [4] | outcome [5] | outcome [6] | Potency [7] | Potency [8] | Potency [9]

Nc1cc(S(=O)(=O)O)ccc1O
inactive: outcome [1] | outcome [2] | outcome [3] | outcome [4] | outcome [5] | outcome [6] | Potency [7] | Potency [8] | Potency [9]

NC[C@H]1O[C@H](O[C@H]2[C@H](O)[C@@H](O[C@H]3O[C@H](CO)[C@@H](O)[C@H](N)[C@H]3O)[C@H](N)C[C@@H]2N)[C@H](N)[C@@H](O)[C@@H]1O
inactive: outcome [1] | outcome [2] | outcome [3] | activity, negative = cytotoxicity [4] 0.5% [at 19 µM] | activity change, negative = inhibition [5] -19.4% [at 19 µM] | viability change, negative = cytotoxic [6] 1.49% [at 15.8 µM] | activation [7] 0.424% [at 15.8 µM] | activity change, negative = cytotoxicity [9] 3.13% [at 15.8 µM]

CCCCCCC(=O)c1ccccc1
inactive: outcome [1] | outcome [2] | outcome [4] | outcome [5] | outcome [6] | Potency [7] | Potency [8] | Potency [9]

CC(=O)O[C@@H]1CC2C3CCc4cc(OC(=O)c5ccccc5)ccc4C3CCC2(C)[C@H]1OC(C)=O (stereo partly drawn)
inactive: outcome [1] | outcome [2] | outcome [3] | outcome [4] | outcome [5] | outcome [6] | Potency [7] | Potency [8] | Potency [9]

CCOc1ccccc1OCCN[C@H](C)Cc1ccc(OC)c(S(N)(=O)=O)c1
inactive: outcome [1] | outcome [2] | outcome [3] | outcome [4] | outcome [5] | outcome [6] | Potency [7] | Potency [8] | Potency [9]

C/C=C/C(=O)CCCC
inactive: outcome [1] | outcome [2] | outcome [3] | outcome [4] | outcome [5] | outcome [6] | Potency [7] | Potency [8] | Potency [9]

COc1ccc(Cl)cc1C
inactive: outcome [1] | outcome [2] | outcome [3] | outcome [4] | outcome [5] | outcome [6] | Potency [7] | Potency [8] | Potency [9]

COc1cc(NS(=O)(=O)c2ccc(N)cc2)ncn1
inactive: outcome [1] | outcome [2] | outcome [3] | outcome [4] | outcome [5] | outcome [6] | Potency [7] | Potency [8] | Potency [9]

CC(C)(C)c1ccc(N)cc1
inactive: outcome [1] | outcome [2] | outcome [3] | outcome [4] | outcome [5] | outcome [6] | Potency [7] | Potency [8] | Potency [9]

CC(C)(C)C(=O)CC(=O)C(C)(C)C
inactive: outcome [2] | outcome [3] | outcome [4] | outcome [5] | outcome [6] | Potency [7] | Potency [9]

COC(=O)c1ccc(C(=O)O)cc1
inactive: outcome [1] | outcome [2] | outcome [3] | outcome [4] | outcome [6] | Potency [7] | Potency [8] | Potency [9]

O=S(=O)(O)c1ccc(Cl)cc1
inactive: outcome [1] | outcome [2] | outcome [3] | outcome [4] | outcome [5] | outcome [6] | Potency [7] | Potency [8] | Potency [9]

CC(=O)c1ccc2ccc3ccccc3c2c1
inactive: outcome [1] | outcome [2] | outcome [3] | outcome [4] | outcome [5] | outcome [6] | Potency [7] | Potency [8] | Potency [9]

O=C(O)Cc1c(Cl)ccc(Cl)c1Cl
inactive: outcome [1] | outcome [2] | outcome [3] | outcome [4] | outcome [5] | outcome [6] | Potency [7] | Potency [8] | Potency [9]

CN(C)c1cc(NC(=O)CNC(C)(C)C)c(O)c2c1C[C@H]1C[C@H]3[C@H](N(C)C)C(=O)C(C(N)=O)=C(O)[C@@]3(O)C(=O)C1=C2O
inactive: outcome [1] | outcome [2] | outcome [3] | outcome [4] | outcome [5] | outcome [6] | Potency [7] | Potency [8] | Potency [9]

CCCCS
inactive: outcome [1] | outcome [2] | outcome [3] | outcome [4] | outcome [6] | Potency [7] | Potency [8] | Potency [9]

C=CC(=O)OCCOCCOCC
inactive: outcome [2] | outcome [3] | outcome [4] | outcome [5] | outcome [6] | Potency [7] | Potency [8] | Potency [9]

NNC(=O)OCc1ccccc1
inactive: outcome [1] | outcome [2] | outcome [3] | outcome [4] | outcome [5] | outcome [6] | Potency [7] | Potency [8] | Potency [9]

NC(=O)CC[C@@H](N)C(=O)O
inactive: outcome [1] | outcome [2] | outcome [3] | outcome [4] | outcome [5] | outcome [6] | Potency [7] | Potency [8] | Potency [9]

C=C(C)C(=O)OCCCC
inactive: outcome [1] | outcome [2] | outcome [3] | outcome [4] | outcome [5] | outcome [6] | Potency [7] | Potency [8] | Potency [9]

CC/C=C/CCCCCCCCCCOC(C)=O
inactive: outcome [1] | outcome [2] | outcome [3] | outcome [4] | outcome [5] | outcome [6] | Potency [7] | Potency [8] | Potency [9]

N=C(N)S(=O)O
inactive: outcome [1] | outcome [2] | outcome [3] | outcome [4] | outcome [5] | outcome [6] | Potency [7] | Potency [8] | Potency [9]

O=C(OOC(=O)c1ccccc1)c1ccccc1
inactive: outcome [1] | outcome [2] | outcome [4] | outcome [5] | outcome [6] | Potency [7] | Potency [8] | Potency [9]

c1cc2ccc3ccc4ccc5cccc6c(c1)c2c3c4c56
inactive: viability change, negative = cytotoxic [1] -0.521% [at 3.11 µM] | activity, negative = cytotoxic [2] -1.06% [at 3.12 µM] | activity change, negative = cytotoxicity [3] 6.55% [at 3.11 µM] | activity, negative = cytotoxicity [4] 0.12% [at 3.27 µM] | activity change, negative = inhibition [5] 7.63% [at 3.27 µM] | viability change, negative = cytotoxic [6] -12.5% [at 2.72 µM] | activation [7] -1.11% [at 2.72 µM] | activation [8] 5.24% [at 2.71 µM] | activity change, negative = cytotoxicity [9] 0.199% [at 2.72 µM]
